Our source for the inhibition values is PubChem BioAssay AID559 (PCMD, 2006).

Screen size: about 62,000 compounds; about 100 (0.2%) were called active. The list comes from a sample in which actives are over-represented; it also holds similar structures and randomly drawn compounds. Unmarked numbers belong to inactive results. Cut-off read from the data, not from the text of the source: active = inhibition above about 20%; inactive = the rest.

The target of this experiment is DNA-directed RNA polymerase subunit beta (Escherichia coli (strain K12)) (UniProt P0A8V2). Description: E. coli RNAP inhibitors, biochemical (AID 559).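 Note: 0% = enzyme without compound and 100% = no enzyme blank.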 To be noted: fluorescence transcription assay, hits give high values,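 tested at 10 µM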.
Chain of DNA-directed RNA polymerase subunit beta (Escherichia coli (strain K12)) (P0A8V2 whole entry, looked up): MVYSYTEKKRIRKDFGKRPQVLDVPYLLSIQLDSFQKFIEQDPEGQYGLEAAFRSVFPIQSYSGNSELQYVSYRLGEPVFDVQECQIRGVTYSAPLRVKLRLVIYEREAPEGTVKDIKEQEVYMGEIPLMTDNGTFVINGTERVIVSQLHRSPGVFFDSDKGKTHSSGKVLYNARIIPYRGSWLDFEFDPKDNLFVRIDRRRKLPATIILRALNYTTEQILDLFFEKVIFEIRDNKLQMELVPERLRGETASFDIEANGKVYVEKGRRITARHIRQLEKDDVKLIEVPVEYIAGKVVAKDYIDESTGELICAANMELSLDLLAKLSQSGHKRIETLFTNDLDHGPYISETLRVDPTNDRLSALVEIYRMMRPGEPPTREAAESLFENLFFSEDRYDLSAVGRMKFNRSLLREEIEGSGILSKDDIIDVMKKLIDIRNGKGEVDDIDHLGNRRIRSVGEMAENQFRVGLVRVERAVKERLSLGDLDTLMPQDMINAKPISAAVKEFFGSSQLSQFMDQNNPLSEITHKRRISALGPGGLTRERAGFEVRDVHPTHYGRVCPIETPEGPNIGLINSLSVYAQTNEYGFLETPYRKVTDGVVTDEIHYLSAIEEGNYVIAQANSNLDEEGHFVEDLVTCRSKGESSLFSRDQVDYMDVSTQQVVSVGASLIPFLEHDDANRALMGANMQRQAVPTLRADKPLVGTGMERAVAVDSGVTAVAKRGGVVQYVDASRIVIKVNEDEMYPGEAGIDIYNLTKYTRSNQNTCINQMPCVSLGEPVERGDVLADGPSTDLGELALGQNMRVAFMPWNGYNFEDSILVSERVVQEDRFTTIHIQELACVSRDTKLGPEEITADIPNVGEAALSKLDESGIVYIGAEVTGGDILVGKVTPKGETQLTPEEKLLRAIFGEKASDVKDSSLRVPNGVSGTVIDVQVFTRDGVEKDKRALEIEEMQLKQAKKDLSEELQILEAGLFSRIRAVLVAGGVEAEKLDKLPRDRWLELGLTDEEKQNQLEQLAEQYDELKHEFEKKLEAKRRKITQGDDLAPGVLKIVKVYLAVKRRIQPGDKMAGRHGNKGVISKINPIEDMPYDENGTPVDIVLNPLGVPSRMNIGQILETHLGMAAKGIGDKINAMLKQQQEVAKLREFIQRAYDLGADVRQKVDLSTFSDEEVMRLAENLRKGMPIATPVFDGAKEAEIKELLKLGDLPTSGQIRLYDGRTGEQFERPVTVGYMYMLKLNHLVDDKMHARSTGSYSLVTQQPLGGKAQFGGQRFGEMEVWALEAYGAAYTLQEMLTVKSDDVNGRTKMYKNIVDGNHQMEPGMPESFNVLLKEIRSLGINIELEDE
For orientation: inhibition means the change of the read-out against control, counted positive when it falls. Turning to `Cc1ccc(-c2ccc(=O)n(CC(=O)NCCCN3CCCCC3)n2)cc1`, the inhibition is 5.27%.

Regarding `NC(CSC12CC3CC(CC(C3)C1)C2)C(=O)O` (configuration not stated), the inhibition was 4.34%.

`Cc1ccc(C(=O)CSc2nc3ccccc3c(=O)n2N)o1`: the inhibition was 4.54%.

In the case of `Cc1ccc(NC(=O)CN(C)S(=O)(=O)c2cnc[nH]2)cc1C`, the inhibition is 6.13%.

For `CC(C)c1nc(-c2ccccn2)no1`, the inhibition was 4.3%.

In the case of `C=C(Br)CN1CCN(CC(=C)Br)CC1`, the inhibition is 5.48%.

As to `Cc1ccc(S(=O)(=O)N2C3C=CC(C3)C2C(=O)O)cc1` (configuration not stated), the inhibition was 8.4%.

Consider `Cc1ccc2c(c1)sc1ncc(NC(=O)c3ccccc3)c(=O)n12`, for which the inhibition was -11.4%.

For `CC(=O)Oc1cccc(N2C(=O)C3CC=C(Cl)CC3C2=O)c1` (configuration not stated), the inhibition was 9.02%.

Regarding `Cc1nn(C)c(C)c1S(=O)(=O)N1CCc2ccccc21`, the inhibition is 27.2% (active).

In the case of `O=C1CC(c2ccccc2)C(=O)N1c1cccc(O)c1` (configuration not stated), the inhibition is 4.1%.

Consider `COC(=O)[C@H](Cc1ccccc1)NC(=O)Nc1ccc(S(N)(=O)=O)cc1`, for which the inhibition was 10.2%.

As for `Cc1cc(C)c(C(=O)CN2C(=O)CCC2=O)cc1C`, the inhibition was 1.27%.

As for `O=C(NCCc1ccccn1)c1ccc(COc2ccccc2)o1`, the inhibition is 5.1%.

`O=C(c1ccc2c(c1)N(Cc1ccc(F)cc1)C(=O)CS2)N1CCOCC1`: the inhibition was -0.9%.

For the molecule `CCOC(=O)C1C(=O)C=C(c2ccc(OC)cc2)CC1c1ccco1` (configuration not stated), the inhibition is 0.68%.

For the molecule `CCC12CN3CC(CC)(CN(C1)C31C(=O)N(C)c3ccc(C)cc31)C2=O` (configuration not stated), the inhibition is 9.74%.

`Cc1cc(Nc2ccc(Br)cc2F)n2ncnc2n1`: the inhibition is -2.75%.

Regarding `Cc1noc(C)c1S(=O)(=O)Nc1ccc(C(=O)O)cc1`, the inhibition was -2.73%.

For the molecule `CCCN1C(=O)C(NC(C)=O)c2cc(OC)ccc21` (configuration not stated), the inhibition was 8.13%.

Regarding `O=C(Nc1cc(N2CCOCC2)ncn1)NC1(C(F)(F)F)Oc2ccc(Cl)cc2O1` (configuration not stated), the inhibition was 35.4% (active).

Consider `CCOC(=O)N1CCN(C(=O)c2ccc3nc4cc(Cl)ccc4c(=O)n3c2)CC1`, for which the inhibition was -20.1%.

Take `Cc1ccc(C)c2[nH]c(=O)c(CCNC(=O)CC(C)C)cc12`: the inhibition was 6.91%.

Turning to `CC1=C(C)CC2C(=O)N(c3cccc4ccccc34)C(=O)C2C1` (configuration not stated), the inhibition is 5.39%.

For `COc1cccc2sc(Nc3nc(C)c(C(C)=O)s3)nc12`, the inhibition was -0.4%.

For the molecule `Cc1ccc(O)c(NC(=O)COc2cc(C)ccc2C)c1`, the inhibition is 4.28%.

`COc1ccc(-c2nc(CS(=O)CC(=O)NCc3cccnc3)c(C)o2)cc1OC` (configuration not stated): the inhibition was -0.41%.

Turning to `Cc1csc(NC(=O)CN2CCCCCC2)n1`, the inhibition was 10.6%.

Regarding `Nc1nonc1-c1nc2ccccc2n1Cc1ccc(F)cc1`, the inhibition is 1.54%.

On to `Cc1ccc(CC2CC(=O)N(c3ccc4c(c3)OCCO4)C2=O)cc1` (configuration not stated), for which the inhibition is 7.6%.

On to `CCOC(=O)C1CCCN(C(=O)c2sc3nc(C)nc(N4CCOCC4)c3c2C)C1` (configuration not stated), for which the inhibition was 6.92%.

For the molecule `Cc1ccsc1C(=O)OCC(=O)c1cc2ccccc2o1`, the inhibition was 8.68%.

As to `CCOC(=O)c1c(CN2CCOCC2)n(-c2ccccc2)c2ccc(O)cc12`, the inhibition is 9.89%.

Regarding `C=CCOC(=O)C1=C(C)OC(N)=C(C#N)C1c1ccc(F)cc1` (configuration not stated), the inhibition was 0.25%.

Consider `O=C(CNS(=O)(=O)c1cccc(C(F)(F)F)c1)Nc1ccccc1F`, for which the inhibition was 12.6%.

Regarding `Cc1ccc(S(=O)(=O)N2CCN(C(=O)CCC(=O)NC3CCCc4ccccc43)CC2)cc1` (configuration not stated), the inhibition was 8.3%.

As for `Cc1ccccc1C(=O)Nc1cccc(-c2nnc(SCC(=O)O)n2C)c1`, the inhibition was 12.2%.

As for `CC(=O)Nc1ccc(S(=O)(=O)N2CCN(C3CCCCCCC3)CC2)cc1`, the inhibition is 4.11%.

`CCc1c(C)c2c(C)[nH]nc2oc1=O`: the inhibition was 6.94%.

`COCCOC(=O)C1=C(C)NC(=O)NC1c1ccc(Cl)cc1` (configuration not stated): the inhibition was 7.31%.

In the case of `Cc1cccc(N2C(=O)SC(N(CC(=O)O)c3cccc(C)c3)C2=O)c1` (configuration not stated), the inhibition is 6.1%.

Regarding `Cn1c(=O)[nH]c(=O)c2c1nc(N1CCN(CCO)CC1)n2CCSc1nc2ccccc2s1`, the inhibition is 7.67%.

For the molecule `CCOC(=O)NC(C(F)(F)F)(C(F)(F)F)P(=O)(c1ccccc1)c1ccccc1`, the inhibition was 12.5%.

For the molecule `CCOCCCNS(=O)(=O)Cc1ccccc1`, the inhibition is 8.39%.

On to `COc1ccc(Cl)cc1S(=O)(=O)Nc1cccc(C(=O)O)c1`, for which the inhibition was 4.26%.

On to `CC(C)C(c1nnnn1Cc1ccccc1)N1CCC(C(N)=O)CC1` (configuration not stated), for which the inhibition is 9.07%.

Consider `COC(=O)c1c(NC(=O)CCN2CCOCC2)sc2c1CCCC2`, for which the inhibition is 7.91%.

In the case of `Cc1cc(C)n(C(=O)c2ccc(S(=O)(=O)N3CCCC3)cc2)n1`, the inhibition is -6.35%.

As to `CCN(CC)c1ccc(C(=O)OCC(=O)c2ccco2)cc1`, the inhibition is 4.69%.

Regarding `Cc1nnc(SCC(=O)N2CCc3ccccc32)n1-c1ccccc1`, the inhibition is 5.59%.

Consider `CCCn1c(SCC(=O)Nc2c(C)cccc2C)nnc1C(C)C`, for which the inhibition was -6.26%.

As for `O=C(CCS(=O)(=O)Cc1ccccc1F)NCCCN1CCCCC1`, the inhibition is 2.74%.

`COc1c(C)cccc1C(=O)Nc1cc(Cl)ccc1N1CCOCC1`: the inhibition was 5.92%.

`CC(C)N(C(=O)Cn1c(SCC(=O)N2CCN(c3ccccc3)CC2)nc2ccccc21)C(C)C`: the inhibition was 5.85%.

Consider `COc1cccc(C(CC(=O)NCCN2CCOCC2)NS(=O)(=O)c2ccc(C)cc2)c1OC` (configuration not stated), for which the inhibition is 4.2%.

Consider `CCNc1nc(N)nc(Oc2ccc(OCC)nn2)n1`, for which the inhibition was 16.5%.

Turning to `CCOc1ccc(NC(=O)CCC(=O)n2nc(C)cc2C)cc1`, the inhibition is 7.47%.

For `O=C(CCCOc1ccccc1)Nc1cccc(C(=O)O)c1`, the inhibition is 5.97%.

For `CN1CCc2c(sc3c2c(NCc2ccco2)nc2nnnn23)C1`, the inhibition was -5.9%.

With `CSc1nc2ccc(S(=O)(=O)N3CCc4ccccc43)cc2s1`, the inhibition was 0.59%.

Consider `Cc1cccc(C2c3c(n(C)c(=O)n(C)c3=O)N=C3c4ccccc4C(=O)C32)c1` (configuration not stated), for which the inhibition is 8.94%.

Regarding `CCC(=O)Nc1cccc(NC(=O)c2cccnc2)c1`, the inhibition was 1.22%.
